This passage reports fold change results from PubChem BioAssay AID1259240 (Keith Lab, Institute of Cancer Science, University of …, 2017).

Structures are written as SMILES. Unmarked numbers belong to inactive results. Calls of active or inactive are those of the source. No stated cut-off is given here; in the data, active means fold change mostly below about -2 (no sharp cut-off); inactive means mostly above about -1.8.

This assay in a line: modulation of TERT promoter-driven luciferase – cell-based, luciferase reporter, human, primary screen (AID 1259240). To be noted: A2780 TERT promoter luciferase reporter, 16 h; at 20 µM, fold versus average of vehicle-only wells. In general terms: A reporter such as luciferase makes a cellular process visible.
Consider `c1ccc(CN2CCN(c3nnc(Cc4cccnc4)c4ccccc34)CC2)cc1`, for which the fold change is 1.04. For `COCCNC(=O)CCSc1nc(-c2ccc3c(c2)OCO3)cc(C(F)(F)F)n1` the value was -1.36. The value for `COc1ccc(CCNc2ccc3nnc(C)n3n2)c(OC)c1` was -1.29.

Consider `COc1ccc2cc3c(N)nn(C(=O)c4cncc(Br)c4)c3nc2c1`, for which the fold change is -1.5.

For the compound `CCN1C(=O)C(O)(CC(=O)c2ccc(Br)s2)c2ccccc21` (stereo not given), the fold change was -1.03. The value for `Cc1ccc(-c2cc(N)n(S(=O)(=O)c3cccc([N+](=O)[O-])c3)n2)cc1` was 1.05. The value for `CCOC(=O)C1=C(CS(=O)(=O)c2ccc(F)c(C)c2)NC(=O)NC1c1cc(OC)ccc1OC` (stereo not given) was 1.23.

For `CCN(CC)c1ccc2cc(C(=O)O)c(=O)oc2c1`, the fold change is 1.12. The value for `O=C1c2cccnc2C(=O)N1CNc1ccc(Cl)cc1` was 1.07; that for `Cc1ccc(N2CCN(c3cc(C)nc4ncnn34)CC2)c(C)c1` was -1.38. For `CN(C)C(=O)Nc1ccc2snnc2c1` the value was 1.12; for `CCc1ccc2[nH]cc(S(=O)(=O)c3ccc(C)c(C)c3)c(=O)c2c1`, 1.15. The value for `CC1CCCC(C)N1C(=O)CN1C(=O)COc2ccc(S(=O)(=O)N3CCCCCC3)cc21` (stereo not given) was -1.25; that for `CSc1ccccc1NC(=O)c1onc(C)c1Cl` was 1.5; that for `CC1CCCN(C(=O)c2ccc3c(=O)n4c(nc3c2)CCCCC4)C1` (stereo not given) was 1.14. As to `CCOc1ccc2nc(NC(=O)CN(C)S(=O)(=O)c3cnc[nH]3)sc2c1`, the fold change was 1.35.

For `C=CCn1c(SCC(=O)N2CCCCC2)nc2sc3c(c2c1=O)CCC3`, the fold change was -1.53. The value for `C1=C(CCNc2nnc(Cc3cccnc3)c3ccccc23)CCCC1` was -1.15; that for `CCOc1cc(C2c3c(oc4ccc(F)cc4c3=O)C(=O)N2Cc2ccc(F)cc2)ccc1O` (stereo not given) was -3.2 (active). With `CCOC(=O)C1=C(CS(=O)(=O)c2ccc(F)c(Cl)c2)NC(=O)NC1c1ccc(Cl)cc1` (stereo not given), the fold change was 1.33. For the compound `O=C1Nc2ccccc2N(O)N1c1cc(-c2cccc(Cl)c2)no1`, the fold change was 1.45. Take `O=C(CCCc1nnc2n3nc(-c4ccccc4)nc3c3ccccc3n12)NCC1CCCO1` (stereo not given): the fold change is 1.2. For `CCCN(CCC)S(=O)(=O)c1ccc2c(c1)oc(=O)n2CC(=O)OCC` the value was -1.16; for `COc1nnc(-c2ccc(N3CCCCC3)c(N)c2)c2ccccc12`, -1.98; for `CCOC(=O)C1CCCN(c2c(N3CCOCC3)c(=O)c2=O)C1` (stereo not given), -1.15.

As to `O=C(Nc1ccc2snnc2c1)Nc1ccccc1Cl`, the fold change is -1.86.

In the case of `CC(C)NC(=O)Cn1ncc2c3ccccc3n(C)c2c1=O`, the fold change was 1.04. For `CCS(=O)(=O)N1N=C(c2ccc(NS(C)(=O)=O)cc2)CC1c1ccccc1` (stereo not given) the value was 1.35; for `Cc1cc(NC(=O)c2onc(C)c2Cl)n(-c2ccccc2)n1`, 1.18.

As to `O=c1/c(=C/c2cn(-c3ccccc3)nc2-c2ccccc2)sc2nc(-c3ccco3)nn12`, the fold change was 1.18. The value for `O=C(O)Cn1cc(/C=C2/C(=O)Nc3ccccc32)c2ccccc21` was 1.41. For `O=C(NC1CCCc2ccccc21)c1cccc(NC2=NC3CS(=O)(=O)CC3S2)c1` (stereo not given) the value was 1.36. As for `CC1CCC(NC(=O)C(=O)Nc2ccc3nc4n(c(=O)c3c2)CCCCC4)CC1` (stereo not given), the fold change was 1. For `Cc1cccc2sc(NC(=O)c3ccc(CNc4c(NC5CCCC5)c(=O)c4=O)cc3)nc12` the value was -1.04; for `COc1ccc2c(NCC3=CC=CC3)cc(C)nc2c1`, -1.73; for `COC(=O)c1[nH]c(=O)c2ccccc2c1O`, -1.15. For `O=C(CN1C(=O)COc2ccc(S(=O)(=O)N3CCCC3)cc21)NCCCN1CCOCC1` the value was -1.17; for `O=c1nc2s/c(=C\c3ccco3)c(=O)n2nc1Cc1ccc(Cl)cc1`, -1.46; for `CSc1nsc(SC)c1C(=O)NCCNS(=O)(=O)c1ccc(C)cc1`, -1.37. On to `Cc1cc(NC(=O)CSc2ncnc3ccccc23)no1`, for which the fold change was 1.35.
